A selection: hits, their analogues and other compounds. The true share with any hit is near 4.1%.
EBV LMP1 NFkB – EBV LMP1-driven NF-kappaB luciferase reporter inhibitors, primary screen, cell-based, luminescence, single point. LMP1-induced NF-kappaB luciferase reporter cells. inhibition, % at 12.5 µM. actives 0.69% (n = 350,000). AID 504558, 2011; in the data active means inhibition above about 41%;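 further: 0% = neutral control wells and 100% = reference inhibitor control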
Peg3 prom inh – Peg3 promoter-driven luciferase inhibitors, primary screen, cell-based, HeLa, luciferase luminescence | HeLa PEG-Prom luciferase reporter, overnight | inhibition, % at 20 µM | actives 1.7% (n = 360,000);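 active means inhibition of at least 50% at 20 µM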
MITF TRPM1 inh – inhibitors of MITF-dependent TRPM1 promoter reporter, primary screen, cell-based, SK-MEL-5, single point, luciferase; SK-MEL-5 TRPM1 promoter luciferase, 24 h; inhibition, % at 12.5 µM; actives 0.83% (n = 330,000); AID 488899, 2010;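 active means mean inhibition across replicates of 60% or more, whatever share of single replicates reaches that level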
Shn3 3UTR inh – reduction of Shn3 3'UTR firefly luciferase signal, primary screen, Schnurri-3 inhibitor project, cell-based, Clone20 osteoblasts, set 2; Clone20 osteoblast Shn3 3'UTR firefly luciferase, 24 h; inhibition, % at 12.5 µM; actives 0.52% (n = 360,000); AID 588674, 2011;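 active means mean inhibition of at least 75% with every replicate also reaching 75%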;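 further: 0% = median of neutral control wells and 100% = pilot-screen positive control compound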
TWEAK Fn14 block – inhibitors of TWEAK-Fn14 signaling, primary screen, luciferase reporter cells, uHTS; inhibition, % at 10 µM; TWEAK-stimulated Fn14 reporter cells, luciferase luminescence, 8 h; actives 2% (n = 360,000); in the data active means inhibition above about 50%
TROY signal inh – inhibitors of TROY-driven NF-kB signaling, primary screen, Q293 LMP1-TROYcd cells, NF-kB luciferase, uHTS; Q293 LMP1-TROYcd NF-kB luciferase reporter, 4 h; inhibition, % at 10 µM; actives 0.98% (n = 360,000); AID 1347056, 2019;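 active means compounds whose plate-normalised and pattern-corrected inhibition of the luciferase reporter signal at the single screening dose is 50% or more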
Active calls of the source: *; ? = inconclusive; / = no result given.

SMILES	EBV LMP1 NFkB	Peg3 prom inh	MITF TRPM1 inh	Shn3 3UTR inh	TWEAK Fn14 block	TROY signal inh
O=C(Nc1ccc(Cl)c(S(=O)(=O)N2CCOCC2)c1)c1cccs1	1	7	7	28	-3	6
O=[N+]([O-])c1ccc(N/N=C2/CCCCC2c2ccccn2)cc1 (configuration not stated)	-12	2	4	-12	-7	-9
Cc1ccc(C)c(/C=C2\CCn3c2nc2cc(C(=O)O)ccc2c3=O)c1	-3	28	-7	1	0	9
COc1ccc(-n2c(=O)c(CCC(=O)N(C)Cc3ccccc3C)nc3ccccc32)cc1	2	19	-5	16	0	23
Cc1ccc(S(=O)(=O)N(C)CC(=O)Nc2cccnc2)cc1	0	-1	7	3	15	-17
Cc1ccc(CNC(=O)c2cc(-c3ccccc3)nn2CC2CC(c3cccnc3)=NO2)cc1 (configuration not stated)	4	9	7	2	-12	4
C=CCN1C(=O)/C(=C/c2ccc(OC(C)=O)c(OCC)c2[N+](=O)[O-])SC1=S	5	-49	23	-22	60*	43
O=C(CC1SC(=Nc2ccc(OC(F)F)cc2)N(CCN2CCOCC2)C1=O)Nc1ccc(F)cc1F (configuration not stated)	8	18	7	-3	-8	4
CC[C@]1(C(=O)OC)[C@H]2C(=O)N(C)C(=O)[C@H]2[C@H]2CN=C(SCc3ccc(C)cc3)N21	6	-10	3	5	5	5
CC(C)(C)C(=O)/C=c1\s/c(=C\c2ccc(-c3ccc([N+](=O)[O-])cc3)o2)c(=O)n1CC(=O)NC(N)=O	5	55*	2	-2	9	3
CCOc1ccc(NC(=O)COC(=O)c2ccc3c(c2)OCCO3)cc1	-6	-9	13	1	1	-6
CCOc1ccc(NC(=O)CC2C(=O)N(C)C(=S)N2CCCc2ccccc2)cc1 (configuration not stated)	5	4	-2	22	-10	18
COc1ccc(/C=N/NC(=O)c2nc(-c3ccccc3)n(-c3ccccc3)n2)c(O)c1	19	31	57	91*	10	11
N/C(=N\OC(=O)c1cc([N+](=O)[O-])ccc1Cl)c1ccccn1	3	-95	-10	-31	1	1
O=C(c1ccc(Cl)c(S(=O)(=O)N2CCCCCC2)c1)N1CCN(c2ccccn2)CC1	2	25	14	19	18	33
CC1COc2ccccc2N1C(=O)c1ccc(Cl)cc1 (configuration not stated)	4	13	0	13	6	-3
O=C(CNC(=O)c1ccccn1)N=Nc1c(O)[nH]c2ccccc12	-14	-124	-15	-16	-12	-51
CCCC(=O)OCCNc1cc(Sc2nc3ccccc3[nH]2)c2nonc2c1[N+](=O)[O-]	12	109*	-5	93*	40	44
CCc1ccc(-c2cc(C)no2)cc1S(=O)(=O)N1CCN(C(=O)c2ccco2)CC1	-1	31	-2	-5	-9	4
CCOc1ccccc1N(C(=O)c1snc(C(N)=O)c1N)C(C(=O)NCc1ccccc1)c1ccc(O)cc1 (configuration not stated)	38	30	21	20	86*	1
Cc1ccc(NC(=O)COC(=O)C2CC(=O)N(Cc3ccccc3)C2)cc1F (configuration not stated)	-1	-4	8	-3	-6	0
Cc1cccc2cc(CN(Cc3nnnn3C3CCCCC3)C3CCCC3)c3nnnn3c12	8	33	12	75	-2	7
CN(C)CCNS(=O)(=O)c1ccc(N2CCN(c3ccc(F)cc3)CC2)c([N+](=O)[O-])c1	-8	63*	8	52	5	8
Cc1cc(N2CCOCC2)ccc1/C=C\[N+](=O)[O-]	-8	102*	59	39	70*	50*
CC(=O)N1CCN(c2ccc(NC(=O)c3ccc([N+](=O)[O-])o3)cc2Cl)CC1	-26	101*	95*	96*	29	8
SMILES	EBV LMP1 NFkB	Peg3 prom inh	MITF TRPM1 inh	Shn3 3UTR inh	TWEAK Fn14 block	TROY signal inh
Cn1c2ccccc2c(=O)c2cc(C#CC3=CCCCC3)ccc21	-10	-80	13	-51	48	60*
O=S(=O)(c1ccc(F)cc1)c1snnc1-c1ccccc1	-4	75*	66*	57	64*	27
CN(C(=O)CSc1nc2ccccc2n1C)C1CCS(=O)(=O)C1 (configuration not stated)	-4	68*	-6	-11	-4	-5
CCOc1ccc(CNC(=O)C2CCN(c3nnc(C)c4c(C)n(-c5ccc(C)cc5)nc34)CC2)cc1	-6	101*	95*	61	-31	4
COc1cccc(N2C(C(C)=O)=NN(c3ccccc3)C2c2ccc(N3CCOCC3)cc2)c1 (configuration not stated)	-5	-101	-17	-76	55*	43
CC(C)NC(=O)c1ccc2c(c1)nnn2C	-4	-1	13	8	-5	1
COc1ccc(Cl)cc1NC(=O)CSc1nnc(-c2ccco2)o1	-3	-6	3	-3	8	17
CCOC(=O)C1(Cc2ccc(OC)cc2)CCN(S(C)(=O)=O)CC1	1	9	4	1	-19	-13
COc1ccc(-c2cc(=O)oc3cc(OC(C)C(=O)NC4CC4)ccc23)cc1 (configuration not stated)	7	23	-9	-1	-9	-17
O=C(CN1CCCC1c1cccs1)Nc1cc(S(=O)(=O)N2CCCCC2)ccc1Cl (configuration not stated)	13	21	11	82	11	13
O=C(/C=C/c1ccc(F)cc1)c1ccccc1Br	-13	104*	-22	-18	63*	1
O=C(CN(C(=O)c1ccc(Cl)cc1)C1CCCCC1)Nc1ccc(Cl)c([N+](=O)[O-])c1	5	24	0	83	51*	35
CCc1nnc(NC(=O)c2ccc(Br)c(S(=O)(=O)N3CCOCC3)c2)s1	2	0	15	-5	1	10
O=C(Nc1ccc2c(c1)OCO2)C1CC(=O)N(c2ccccc2)C1 (configuration not stated)	5	2	0	-1	-3	3
CCC(=O)Nc1cc2nn(-c3ccccc3)nc2cc1Cl	-14	-161	-8	-32	52*	10
CC(C)(C)OC(=O)NCCCCCc1cn([C@@H](CO)C(=O)NCCCCCCCCCCC(=O)N2CCN(C(=O)OC(C)(C)C)CC2)nn1	15	93*	58	34	103*	73*
O=C(CN(Cc1cccs1)C(=O)CNS(=O)(=O)c1ccccc1)NCc1ccco1	90*	10	10	-7	-3	7
O=C(Nc1ccc(F)cc1)Nc1ccc(N2CCCC2)c(S(=O)(=O)Nc2ccccc2Cl)c1	14	42	75*	78	75*	24
CC(=O)OCCCNc1cc(Sc2ccc(Cl)cc2)c2nonc2c1[N+](=O)[O-]	27	103*	75*	?	79*	51*
COc1ccc(CNC(=O)COC(=O)c2cc(S(=O)(=O)N3CCOCC3)ccc2O)cc1OC	2	18	3	-16	13	-10
O=C(COC(=O)CC(c1ccccc1)c1ccccc1)NCc1ccc(Cl)cc1	2	3	-1	29	62*	26
